Test results from PubChem BioAssay (EPA / NIEHS).
Results filed as inconclusive are left out. The source made the active and inactive calls. The calls were made as follows, unless noted: active = hit-call score of the fitted dose curve at least 0.9, where 1 is the maximum; inconclusive = response in the unintended direction; inactive = score below 0.9.

Key:
[1] = Tanguay_ZF_120hpf_CIRC_legacy: (Legacy) Oregon State University Tanguay Lab 120 Hour Post-fertilization zebrafish Assay for Circulatory Malformation (AID 2283651)
Outline: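 Static exposure, 6–120 hpf, 28C, sealed and dark; one dechorionated 5D embryo/well; DMSO 0.64% v/v final. Binary circulation endpoint by brightfield; dead embryos not scored.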

[2] = Tanguay_ZF_120hpf_SWIM_legacy: (Legacy) Oregon State University Tanguay Lab 120 Hour Post-fertilization zebrafish Assay for Swim Bladder Malformation (AID 2283654);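 also: swim bladder malformation in each larva scored yes or no under brightfield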
Outline: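 Tropical 5D embryos dechorionated at 4 hpf; 1 embryo/well from 6 hpf; static, sealed, dark exposure at 28C until 120 hpf; final DMSO 0.64%; 5uM trimethyltin chloride positive control; swim bladder defect recorded yes/no; dead embryos not scored.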

[3] = Tanguay_ZF_120hpf_NC_legacy: (Legacy) Oregon State University Tanguay Lab 120 Hour Post-fertilization zebrafish Assay for Notochord and Tail Malformation (AID 2283656)
Outline: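 Binary notochord-distortion calls, made by brightfield inspection, form the read-out; activity is fitted in the positive direction against DMSO. Exposure ran statically from 6 to 120 hpf at 28C with 0.64% DMSO.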

[4] = Tanguay_ZF_120hpf_TRUN_legacy: (Legacy) Oregon State University Tanguay Lab 120 Hour Post-fertilization zebrafish Assay for Truncated Body (AID 2283655)
Outline: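 Whole-embryo zebrafish screen: dechorionated 5D embryos, static exposure 6–120 hpf, 28C, sealed foil-covered plates, 0.64% DMSO. Binary truncation call; gain of signal versus DMSO baseline.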

[5] = system: Thyroperoxidase (TPO), gene 54314; assay: CCTE_Simmons_AUR_rTPO: CCTE's Amplex UltraRed Assay for Thyroperoxidase (TPO) Inhibition, Simmons Lab (AID 2283662);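 also: potency for loss of signal meaning inhibition of peroxidase activity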
Outline: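 Rat thyroid microsomal TPO + 25 uM AUR in 200 mM K phosphate; cpd 5 nM–87.5 uM [final], 8 conc, 0.5% DMSO; 300 uM H2O2 starts rxn; 37C dark 30 min; endpoint FI 544/590 nm; n=3.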

[6] = CCTE_Simmons_CellTiterGLO_HEK293T: Viability Assessment in CCTE's Assays for Thyroperoxidase (TPO) Inhibition, Simmons Lab (AID 2283665);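 as to AC50: cells exposed to compound for 24 h before readout; actives reduce ATP signal below DMSO vehicle meaning cytotoxicity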
Outline: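 Luminescent ATP readout (CellTiter-Glo, 20 min at room temperature) after 24 hr exposure of HEK293T cells to 5 nM–87.5 uM final compound; signal loss relative to DMSO vehicle indicated cytotoxicity; dichlone titrated as positive control.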

[7] = read-out: kallikrein-3 (KLK3), KLK3 (gene 354); assay: LTEA_HepaRG_KLK3: Life Technologies and Expression Analysis (LTEA) Assay for kallikrein-3 (KLK3) using HepaRG (AID 2283652; active = hit-call score of the fitted dose curve at least 0.9, where 1 is the maximum; inactive = score below 0.9); settings: mRNA level, 48 h; actives raise or lower the signal
Outline: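 KLK3 transcript levels were measured by TaqMan qRT-PCR with normalisation to three housekeeping genes. HepaRG cultures received chemicals for 48 h at up to 100 uM (half-log, 8 points, 0.5% DMSO vehicle), fitted in both directions against DMSO.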

[8] = read-out: solute carrier (SLC22A6), SLC22A6 (gene 9356); assay: LTEA_HepaRG_SLC22A6: Life Technologies and Expression Analysis (LTEA) Assay for solute carrier (SLC22A6) using HepaRG (AID 2283653; active = hit-call score of the fitted dose curve at least 0.9, where 1 is the maximum; inactive = score below 0.9); settings: mRNA level, 48 h; actives raise or lower the signal
Outline: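 HepaRG, human liver line; 48 h chemical exposure; 8-pt half-log series from 100 uM in 0.5% DMSO, duplicate wells. Readout: TaqMan qRT-PCR of SLC22A6 mRNA, housekeeping-normalised; bidirectional curve fit vs DMSO baseline.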

[9] = read-out: solute carrier (SLC10A1), SLC10A1 (gene 6554); assay: LTEA_HepaRG_SLC10A1: Life Technologies and Expression Analysis (LTEA) Assay for solute carrier (SLC10A1) using HepaRG (AID 2283657; active = hit-call score of the fitted dose curve at least 0.9, where 1 is the maximum; inactive = score below 0.9); settings: mRNA level, 48 h; actives raise or lower the signal
Outline: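 HepaRG, 48 h exposure, 8-pt half-log curve from 100 uM in 0.5% DMSO, duplicates. Read-out: TaqMan qRT-PCR of SLC10A1 mRNA, normalized to three housekeeping genes. Gain/loss fit vs DMSO baseline.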

[10] = read-out: matrix metalloproteinase-1 (MMP1), MMP1 (gene 4312); assay: LTEA_HepaRG_MMP1: Life Technologies and Expression Analysis (LTEA) Assay for matrix metalloproteinase-1 (MMP1) using HepaRG (AID 2283658; active = hit-call score of the fitted dose curve at least 0.9, where 1 is the maximum; inactive = score below 0.9); settings: mRNA level, 48 h; actives raise or lower the signal
Outline: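 MMP1 transcript read by TaqMan qRT-PCR (Fluidigm array) after 48 h chemical exposure of HepaRG cells in serum-free induction medium. Eight-point half-log series, top 100 uM, 0.5% DMSO vehicle. Bidirectional curve fit against DMSO baseline.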

## CN(C)CCCN(C)CCCN(C)C
[1]
  outcome: inactive
[2]
  outcome: inactive
[3]
  outcome: inactive

## Nc1nc(=S)c2[nH]cnc2[nH]1
[2]
  outcome: inactive
[4]
  outcome: inactive
[3]
  outcome: inactive
[5]
  AC50: 0.414 µM (active)
[6]
  AC50: 1.29 µM (active)

## O=NO
[1]
  outcome: inactive
[3]
  outcome: inactive

## S=c1[nH]c2ccccc2s1
[2]
  outcome: inactive
[4]
  AC50: 11.4 µM (active)
[3]
  AC50: 51.8 µM (active)
[5]
  AC50: 0.433 µM (active)
[6]
  outcome: inactive

## COc1ccc(C(=O)Nc2nc3ccccc3c(NCc3ccccc3)c2C#N)cc1
[1]
  outcome: inactive
[2]
  outcome: inactive
[3]
  outcome: inactive

## Cc1cn([C@H]2C=C[C@@H](CO)O2)c(=O)[nH]c1=O
[1]
  outcome: inactive
[2]
  outcome: inactive
[3]
  outcome: inactive

## Oc1ccccc1O
[2]
  outcome: inactive
[4]
  outcome: inactive
[3]
  outcome: inactive
[5]
  AC50: 0.84 µM (active)
[6]
  AC50: 34.4 µM (active)

## COC(=O)[C@H]1[C@H]2C[C@@H]3c4[nH]c5cc(OC)ccc5c4CCN3C[C@H]2C[C@@H](OC(=O)c2cc(OC)c(OC)c(OC)c2)[C@@H]1OC
[1]
  outcome: inactive
[4]
  outcome: inactive
[3]
  outcome: inactive
[5]
  AC50: 7.3 µM (active)
[6]
  AC50: 45.3 µM (active)

## O=C(N[C@@H](c1ccccc1)[C@@H]1CCCCN1)c1cccc(C(F)(F)F)c1Cl
[1]
  outcome: inactive
[4]
  outcome: inactive
[3]
  outcome: inactive

## NC1CCCCC1
[1]
  outcome: inactive
[4]
  outcome: inactive
[3]
  outcome: inactive

## NC=O
[2]
  outcome: inactive
[4]
  outcome: inactive
[3]
  outcome: inactive

## CC(C)COC(=O)CCCCC(=O)OCC(C)C
[2]
  outcome: inactive
[4]
  outcome: inactive
[3]
  outcome: inactive

## O=Cc1ccccc1C=O
[1]
  outcome: inactive
[4]
  outcome: inactive
[3]
  outcome: inactive
[5]
  AC50: 41.8 µM (active)
[6]
  AC50: 4.91 µM (active)

## CCCCOC(=O)CCCCC(=O)OCCCC
[2]
  outcome: inactive
[4]
  outcome: inactive
[3]
  outcome: inactive

## CC(C)c1cccc(C(C)C)c1
[1]
  outcome: inactive
[4]
  outcome: inactive
[3]
  outcome: inactive

## CCCCC(CC)COP(=O)(OCC(CC)CCCC)OCC(CC)CCCC (stereo unspecified)
[2]
  outcome: inactive
[4]
  outcome: inactive
[3]
  outcome: inactive

## CC(C)c1cccc(C(C)C)c1NC(=O)NS(=O)(=O)c1cc(C(C)(C)O)co1
[1]
  outcome: inactive
[4]
  outcome: inactive
[3]
  outcome: inactive

## C/C=C/C=C/C(=O)O
[1]
  outcome: inactive
[2]
  outcome: inactive
[3]
  outcome: inactive
[5]
  AC50: 48.8 µM (active)
[6]
  AC50: 48.8 µM (active)

## O=C(NS(=O)(=O)/C=C/c1cccs1)c1ccc(F)cc1Br
[2]
  outcome: inactive
[4]
  outcome: inactive
[3]
  outcome: inactive

## CCc1cc(C2=C(C(=O)O)N(c3ccccc3C(F)(F)F)S(=O)(=O)c3ccccc32)cc2c1OCO2
[2]
  outcome: inactive
[4]
  outcome: inactive

## C/C=C/c1ccc(OC)cc1
[2]
  outcome: inactive
[4]
  outcome: inactive
[3]
  outcome: inactive
[5]
  AC50: 28.4 µM (active)
[6]
  outcome: inactive

## CC(N)=O
[1]
  outcome: inactive
[2]
  outcome: inactive
[3]
  outcome: inactive

## COC(=O)CCCC(=O)OC
[2]
  outcome: inactive
[4]
  outcome: inactive
[3]
  outcome: inactive

## CCCCCCC(CCCCCCCCCCC(=O)OCC(COC(C)=O)OC(C)=O)OC(C)=O (stereo unspecified)
[7]
  outcome: inactive
[8]
  outcome: inactive
[2]
  outcome: inactive
[4]
  outcome: inactive
[3]
  outcome: inactive
[9]
  outcome: inactive
[10]
  outcome: inactive

## CCc1nc(N)nc(N)c1-c1ccc(Cl)cc1
[1]
  outcome: inactive
[4]
  outcome: inactive
[3]
  outcome: inactive
